Only some compounds are listed: those with a hit (about 1.1% of all), similar ones and a draw of the others.
CatB inh: inhibitors of human cathepsin B; purified cathepsin B, fluorogenic substrate, fluorescence; inhibition, %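 (tested at 10 µM)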; P07858; 0.1% of 63,000 active; AID 453; in the data active means inhibition above about 21%;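 further: 0% = enzyme with no compound and 100% = no enzyme blank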
HER2 expr 66K: inhibitors of human Her2 kinase expression; SKBR-3 HER2 protein level, AlphaScreen, 18-24 h; hits give low values; HER2 level % of control, % at 10 µM; 0.69% of 65,000 active; AID 645;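 active means HER2 level under 5% of the carrier-only control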;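 further: 100% = DMSO carrier and 0% = 500 nM PU-H71 HSP90 inhibitor; lower value means stronger loss of Her2 protein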
CatS inh: blocks human cathepsin S protease activity | P25774 | recombinant cathepsin S, AMC dipeptide fluorescence, pooled mixtures | inhibition, %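 (tested at 5 µM per compound within 10-compound mixtures)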 | 0.06% of 62,000 active | AID 501; in the data active means inhibition above about 32%, passing the limit was not always enough;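 further: 0% = enzyme without compound and 100% = blank without enzyme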
WNV protease inh: inhibitors of West Nile virus NS2B-NS3 protease. z-score (no concentration beside the values). AID 577. WNV NS2B-NS3 protease, fluorogenic substrate Ex360/Em465; hits give low values. 0.18% of 65,000 active; in the data active means z-score below about -3
Target sequence (P06935 1371-1501 limits assumed): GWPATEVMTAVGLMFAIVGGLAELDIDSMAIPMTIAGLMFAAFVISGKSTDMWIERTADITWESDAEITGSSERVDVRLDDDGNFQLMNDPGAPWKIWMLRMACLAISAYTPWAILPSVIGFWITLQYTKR
Target sequence (P06935 1502-1679 limits assumed): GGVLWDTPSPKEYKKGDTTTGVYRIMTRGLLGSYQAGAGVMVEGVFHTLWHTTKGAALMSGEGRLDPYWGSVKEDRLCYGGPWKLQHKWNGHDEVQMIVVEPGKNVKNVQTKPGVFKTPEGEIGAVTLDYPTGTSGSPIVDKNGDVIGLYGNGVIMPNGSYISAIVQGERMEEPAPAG
CatL inh: inhibitors of human cathepsin L | 0.17% of 58,000 active | P07711 | purified cathepsin L, fluorogenic substrate, fluorescence | inhibition, %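 (tested at 10 µM)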 | AID 460; in the data active means inhibition above about 45%;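 further: 0% = enzyme with no compound and 100% = no enzyme blank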
Target sequence (P07711 114-288 limits assumed): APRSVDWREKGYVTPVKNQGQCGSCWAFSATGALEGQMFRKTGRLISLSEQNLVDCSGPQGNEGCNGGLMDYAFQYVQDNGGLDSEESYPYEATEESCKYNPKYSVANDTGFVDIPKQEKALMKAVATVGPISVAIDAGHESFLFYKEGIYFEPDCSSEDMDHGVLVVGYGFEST
Target sequence (P07711 292-333 limits assumed): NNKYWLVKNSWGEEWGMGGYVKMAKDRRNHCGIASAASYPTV
CatB mixtures: human cathepsin B inhibition by mixtures. AID 488. inhibition, %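 (ten-compound pools at 5 µM per compound and 50 µM total)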. 0.06% of 62,000 active. Purified cathepsin B, AMC dipeptide fluorescence, compound mixtures. P07858; in the data active means inhibition above about 22%, passing the limit was not always enough;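 further: 0% = enzyme without compound and 100% = no enzyme blank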
Active calls of the source: *; / = not tested or not shown.

SMILES	CatB inh	HER2 expr 66K	CatS inh	WNV protease inh	CatL inh	CatB mixtures
COC(=O)CSc1nc(N)c(C#N)c(C(C)C)c1C#N	-1	111	6	-0.72	-9	7
Nc1c(S(=O)(=O)c2ccccc2)c2nc3ccccc3nc2n1/N=C/c1cccc(O)c1	3	-28*	15	-0.66	-17	2
O=C(Nc1ccc(NC(=O)C2CCCN2C(=O)OCc2ccccc2)cc1)c1ccco1 (stereo not drawn)	/	82	/	-0.84	/	/
Cc1c(NC(=O)c2ccc(F)cc2)c(=O)n(-c2ccccc2)n1C	5	121	-1	0.25	13	2
CCN1CCN(C(=O)c2nn(-c3ccc(C)cc3)c(=O)c3c2c2ccccc2n3C)CC1	7	87	10	-0.43	1	2
C/C(N)=N\S(=O)(=O)c1ccc(Cl)cc1	29*	89	4	0.77	15	5
Cc1c(C(=O)NCCN2CCOCC2)oc2ccc(S(=O)(=O)N3CCCCCC3)cc12	-1	-22*	-1	-0.57	4	0
CCn1c(SCC(=O)C(C)(C)C)nnc1-c1cnccn1	3	-19*	-4	0.73	-3	4
COc1ccc(N(CC(O)Cn2nnc3ccccc32)S(=O)(=O)c2ccc(C)cc2)cc1 (stereo not drawn)	-3	128	10	0.85	-3	-1
O=C(CCCCCn1c(=S)[nH]c2cc3c(cc2c1=O)OCO3)N1CCN(C2CCCCC2)CC1	3	-16*	-2	0.03	10	2
CC1(C)Cc2ccccc2C(=NCCCC(=O)O)N1	-7	92	-7	0.64	-14	4
CCOC(=O)c1[nH]c2ccccc2c1NC(=O)CC	-8	/	-5	-4*	-14	3
CCOP(=O)(c1ccc(N(C)C)cc1)C(O)c1c(Cl)cccc1Cl (stereo not drawn)	3	-16*	-2	-1.1	3	7
CC1=C(C)C(=O)NC(Nc2nc(C)c3cc(C)cc(C)c3n2)N1 (stereo not drawn)	5	-14*	13	0.15	-5	7
CCN(CCC(=O)Nc1cc(OC)cc(OC)c1)Cc1ccccc1	1	88	-8	-1.3	-3	6
O=C1CC(Sc2nnc(-c3ccccc3)o2)C(=O)N1c1ccccc1 (stereo not drawn)	3	8	6	-0.22	19	-11
CCCS(=O)(=O)c1nnnn1-c1cccc(OC)c1	-3	-22*	-10	-0.15	-9	-6
COc1cc(C(=O)NCc2nnc(SCC(=O)NCc3ccccc3)o2)cc(OC)c1OC	-2	137	7	-0.05	11	-2
N#C/C=C1/NC(=O)c2ccccc2S1	-1	90	-2	-0.82	1	-1
COc1ccc(N2CCN(c3nc(NCCc4ccc(OC)c(OC)c4)nc(OC)n3)CC2)cc1	4	74	0	-0.08	-3	3
O=S(=O)(CCSc1nc2ccccc2o1)c1nc2ccccc2s1	-1	-14*	-3	1.6	-1	1
Cc1ccc(S(=O)(=O)c2c(C)nn(C(C)(C)C)c2OC(=O)c2ccc(Br)o2)cc1	0	4.1*	-1	-0.41	-3	1
Cc1cccn2c(=O)c(C=NCc3ccccc3)c(NCCO)nc12	-5	82	10	-0.11	-55	2
O=C(c1cc2c(s1)CCCC2)N1CCN(Cc2ccc3c(c2)OCO3)CC1	2	105	-4	0.15	10	0
CCOC(=O)CNS(=O)(=O)c1cc(-c2n[nH]c(=O)c3ccccc23)ccc1C	23*	173	/	0.08	7	/
SMILES	CatB inh	HER2 expr 66K	CatS inh	WNV protease inh	CatL inh	CatB mixtures
[O-][N+]1=C2CCC/C(=N\O)C2=NC12CCCCC2	/	99	/	-0.8	/	/
Clc1ccccc1Cn1nnc2c(N3CCCC3)ncnc21	/	103	/	-0.06	/	/
COc1ccc(Nc2nc(C)c3ccccc3n2)cc1	-7	84	-3	-0.61	-6	3
CCCn1c(NC(=O)c2cccc(S(=O)(=O)N3CCCC3)c2)nc2ccccc21	4	-3.3*	9	1.2	-2	-1
CC1CCN(S(=O)(=O)c2ccc3c(c2)c(=O)c(C(=O)NC2CCCC2)cn3C)CC1	-3	86	4	1.2	-6	1
COc1ccccc1-c1cc(C(F)(F)F)nc(N2CCN(c3ccccc3)CC2)n1	5	100	-9	-0.1	105*	0
CCCn1c(SCC(=O)Nc2nc(C)cs2)nnc1-c1cccnc1	1	87	8	-1.1	12	-2
[O-][N+]1=c2ccc(Nc3ccccc3)cc2=NC12CCCCC2	2	-17*	2	-2.6	3	-3
Cn1cc[nH]c1=S	/	118	/	-1.2	/	/
O=C(O)C1Nc2c(O)cccc2C2C=CCC12 (stereo not drawn)	2	38	0	-0.32	26	5
CC1CCC(NC(=O)Cn2c(=O)[nH]c3ccsc3c2=O)CC1 (stereo not drawn)	0	71	-5	0.32	2	4
CCn1c(SCC(=O)C(C)(C)C)nnc1-c1ccccn1	2	91	14	0.24	7	5
CC(C(=O)O)C1SC(=O)NC1=O (stereo not drawn)	2	101	-2	-0.06	2	1
Cn1c(COc2ccccc2)nnc1SCc1cc(=O)[nH]c2ccccc12	17	90	-1	-0.43	12	5
O=S(=O)(CCN1CCN(C(c2ccccc2)c2ccccc2)CC1)C(F)(F)F	1	-2.0*	44	-0.52	5	2
CC(C)CCOc1ccc(C(=O)NCCC(=O)N2CCOCC2)cc1	-5	122	0	-1.9	2	8
O=C(CN1CCCN(S(=O)(=O)c2ccc(Br)cc2)CC1)Nc1ccc2c(c1)OCO2	-2	88	3	-0.94	51*	8
O=C(O)C1CCCCC1C(=O)Nc1nccs1 (stereo not drawn)	4	86	-2	-0.01	11	1
COc1ccccc1CN(Cc1ccco1)S(=O)(=O)c1ccc(-n2cnnn2)c(OC)c1	7	93	60*	-0.3	10	15
COc1ccc(S(=O)(=O)Nc2ccccn2)cc1OC	3	69	5	1.1	12	-4
COc1cc2[nH]c(=O)n(CCC(=O)NCc3cccnc3)c(=O)c2cc1OC	4	107	-5	-0.83	-5	4
O=C(c1cncc(Br)c1)N1CCN(c2ccc(N3CCOCC3)nn2)CC1	52*	91	11	0.76	14	1
CCS(=O)(=O)CCSc1nc2ccccc2o1	5	89	7	-0.75	17	5
CN(C1CCCCC1)S(=O)(=O)c1ccc2c(c1)c(=O)c(C(=O)NCCN1CCCC1)cn2C	-1	68	25	-2.1	/	-1
